# Test results published in the supplement of paper PMC6897291.
# Columns and labels:
# U-2932 [1] = experiment: growth inhibition by drug alone (1 - RLU/untreated control) (fraction); higher = stronger inhibition; conditions: 177Lu-lilotomab satetraxetan 0 ug/ml
# How it was run: (§1)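 Plates pre-printed with the Selleck Cambridge Cancer Compound library at 10/100 nM (RIVA) or 10/1,000 nM (U-2932) received 3,000 cells/well. These cells had been washed after 18 h untreated or with a radiolabelled anti-CD37 antibody conjugate (~600 MBq/mg; 0.5 µg/ml RIVA, 1 µg/ml U-2932). Growth inhibition was obtained from RealTime-Glo luminescence in relation to untreated no-drug wells. Each daily read from day 3, taken after 1 h at 37°C, was converted as 1 − RLU/mean of 48 such wells per plate.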
# RIVA [2] = experiment: as above; conditions: 177Lu-lilotomab satetraxetan 0 ug/ml
# How it was run: as §1
# U-2932 [3] = experiment: growth inhibition by drug plus 177Lu-lilotomab satetraxetan (1 - RLU/untreated control) (fraction); higher = stronger inhibition; conditions: 177Lu-lilotomab satetraxetan 1 ug/ml
# How it was run: as §1
# RIVA [4] = experiment: as above; conditions: 177Lu-lilotomab satetraxetan 0.5 ug/ml
# How it was run: as §1
smiles,measurement,setting,value
O=C(O)Cc1cccc(OCCCN(Cc2cccc(C(F)(F)F)c2Cl)CC(c2ccccc2)c2ccccc2)c1,growth inhibition by drug alone,"U-2932 [1]; 10 nM, time (day): 3",0.116
same,growth inhibition by drug alone,"U-2932 [1]; 10 nM, time (day): 4",0.0747
same,growth inhibition by drug alone,"U-2932 [1]; 10 nM, time (day): 5",-0.121
same,growth inhibition by drug alone,"U-2932 [1]; 10 nM, time (day): 6",-0.11
same,growth inhibition by drug alone,"U-2932 [1]; 1000 nM, time (day): 3",0.111
same,growth inhibition by drug alone,"U-2932 [1]; 1000 nM, time (day): 4",0.127
same,growth inhibition by drug alone,"U-2932 [1]; 1000 nM, time (day): 5",-0.0348
same,growth inhibition by drug alone,"U-2932 [1]; 1000 nM, time (day): 6",-0.224
same,growth inhibition by drug alone,"RIVA [2]; 10 nM, time (day): 3",0.0962
same,growth inhibition by drug alone,"RIVA [2]; 10 nM, time (day): 4",0.115
same,growth inhibition by drug alone,"RIVA [2]; 10 nM, time (day): 5",0.0874
same,growth inhibition by drug alone,"RIVA [2]; 10 nM, time (day): 6",-0.0108
same,growth inhibition by drug alone,"RIVA [2]; 100 nM, time (day): 3",0.667
same,growth inhibition by drug alone,"RIVA [2]; 100 nM, time (day): 4",0.512
same,growth inhibition by drug alone,"RIVA [2]; 100 nM, time (day): 5",0.515
same,growth inhibition by drug alone,"RIVA [2]; 100 nM, time (day): 6",0.524
same,growth inhibition by drug plus 177Lu-lilotomab satetraxetan,"U-2932 [3]; 10 nM, time (day): 3",0.0517
same,growth inhibition by drug plus 177Lu-lilotomab satetraxetan,"U-2932 [3]; 10 nM, time (day): 4",0.0894
same,growth inhibition by drug plus 177Lu-lilotomab satetraxetan,"U-2932 [3]; 10 nM, time (day): 5",0.143
same,growth inhibition by drug plus 177Lu-lilotomab satetraxetan,"U-2932 [3]; 10 nM, time (day): 6",0.142
same,growth inhibition by drug plus 177Lu-lilotomab satetraxetan,"U-2932 [3]; 1000 nM, time (day): 3",0.162
same,growth inhibition by drug plus 177Lu-lilotomab satetraxetan,"U-2932 [3]; 1000 nM, time (day): 4",0.224
same,growth inhibition by drug plus 177Lu-lilotomab satetraxetan,"U-2932 [3]; 1000 nM, time (day): 5",0.223
same,growth inhibition by drug plus 177Lu-lilotomab satetraxetan,"U-2932 [3]; 1000 nM, time (day): 6",0.228
same,growth inhibition by drug plus 177Lu-lilotomab satetraxetan,"RIVA [4]; 10 nM, time (day): 3",0.667
same,growth inhibition by drug plus 177Lu-lilotomab satetraxetan,"RIVA [4]; 10 nM, time (day): 4",0.666
same,growth inhibition by drug plus 177Lu-lilotomab satetraxetan,"RIVA [4]; 10 nM, time (day): 5",0.678
same,growth inhibition by drug plus 177Lu-lilotomab satetraxetan,"RIVA [4]; 10 nM, time (day): 6",0.677
same,growth inhibition by drug plus 177Lu-lilotomab satetraxetan,"RIVA [4]; 100 nM, time (day): 3",0.86
same,growth inhibition by drug plus 177Lu-lilotomab satetraxetan,"RIVA [4]; 100 nM, time (day): 4",0.858
same,growth inhibition by drug plus 177Lu-lilotomab satetraxetan,"RIVA [4]; 100 nM, time (day): 5",0.874
same,growth inhibition by drug plus 177Lu-lilotomab satetraxetan,"RIVA [4]; 100 nM, time (day): 6",0.893
CCC[C@H](NC(=O)/C(C#N)=C/c1cccc(Br)n1)c1ccccc1,growth inhibition by drug alone,"U-2932 [1]; 10 nM, time (day): 3",0.109
same,growth inhibition by drug alone,"U-2932 [1]; 10 nM, time (day): 4",0.0652
same,growth inhibition by drug alone,"U-2932 [1]; 10 nM, time (day): 5",-0.0661
same,growth inhibition by drug alone,"U-2932 [1]; 10 nM, time (day): 6",-0.128
same,growth inhibition by drug alone,"U-2932 [1]; 1000 nM, time (day): 3",0.0251
same,growth inhibition by drug alone,"U-2932 [1]; 1000 nM, time (day): 4",0.0639
same,growth inhibition by drug alone,"U-2932 [1]; 1000 nM, time (day): 5",-0.0194
same,growth inhibition by drug alone,"U-2932 [1]; 1000 nM, time (day): 6",-0.182
same,growth inhibition by drug alone,"RIVA [2]; 10 nM, time (day): 3",-0.0156
same,growth inhibition by drug alone,"RIVA [2]; 10 nM, time (day): 4",-0.0305
same,growth inhibition by drug alone,"RIVA [2]; 10 nM, time (day): 5",-0.179
same,growth inhibition by drug alone,"RIVA [2]; 10 nM, time (day): 6",-0.663
same,growth inhibition by drug alone,"RIVA [2]; 100 nM, time (day): 3",-0.455
same,growth inhibition by drug alone,"RIVA [2]; 100 nM, time (day): 4",-0.31
same,growth inhibition by drug alone,"RIVA [2]; 100 nM, time (day): 5",-0.323
same,growth inhibition by drug alone,"RIVA [2]; 100 nM, time (day): 6",-0.514
same,growth inhibition by drug plus 177Lu-lilotomab satetraxetan,"U-2932 [3]; 10 nM, time (day): 3",0.0639
same,growth inhibition by drug plus 177Lu-lilotomab satetraxetan,"U-2932 [3]; 10 nM, time (day): 4",0.1
same,growth inhibition by drug plus 177Lu-lilotomab satetraxetan,"U-2932 [3]; 10 nM, time (day): 5",0.129
same,growth inhibition by drug plus 177Lu-lilotomab satetraxetan,"U-2932 [3]; 10 nM, time (day): 6",0.098
same,growth inhibition by drug plus 177Lu-lilotomab satetraxetan,"U-2932 [3]; 1000 nM, time (day): 3",0.0285
same,growth inhibition by drug plus 177Lu-lilotomab satetraxetan,"U-2932 [3]; 1000 nM, time (day): 4",0.0599
same,growth inhibition by drug plus 177Lu-lilotomab satetraxetan,"U-2932 [3]; 1000 nM, time (day): 5",0.115
same,growth inhibition by drug plus 177Lu-lilotomab satetraxetan,"U-2932 [3]; 1000 nM, time (day): 6",0.183
same,growth inhibition by drug plus 177Lu-lilotomab satetraxetan,"RIVA [4]; 10 nM, time (day): 3",0.529
same,growth inhibition by drug plus 177Lu-lilotomab satetraxetan,"RIVA [4]; 10 nM, time (day): 4",0.596
same,growth inhibition by drug plus 177Lu-lilotomab satetraxetan,"RIVA [4]; 10 nM, time (day): 5",0.601
same,growth inhibition by drug plus 177Lu-lilotomab satetraxetan,"RIVA [4]; 10 nM, time (day): 6",0.61
same,growth inhibition by drug plus 177Lu-lilotomab satetraxetan,"RIVA [4]; 100 nM, time (day): 3",0.35
same,growth inhibition by drug plus 177Lu-lilotomab satetraxetan,"RIVA [4]; 100 nM, time (day): 4",0.448
same,growth inhibition by drug plus 177Lu-lilotomab satetraxetan,"RIVA [4]; 100 nM, time (day): 5",0.465
same,growth inhibition by drug plus 177Lu-lilotomab satetraxetan,"RIVA [4]; 100 nM, time (day): 6",0.478
O=C(O)c1ccc2c(c1)nc(Nc1cccc(Cl)c1)c1ccncc12 [cx-4945 (Silmitasertib)],growth inhibition by drug alone,"U-2932 [1]; 10 nM, time (day): 3",0.0111
same,growth inhibition by drug alone,"U-2932 [1]; 10 nM, time (day): 4",-0.0226
same,growth inhibition by drug alone,"U-2932 [1]; 10 nM, time (day): 5",-0.00497
same,growth inhibition by drug alone,"U-2932 [1]; 10 nM, time (day): 6",0.0386
same,growth inhibition by drug alone,"U-2932 [1]; 1000 nM, time (day): 3",0.0436
same,growth inhibition by drug alone,"U-2932 [1]; 1000 nM, time (day): 4",0.0306
same,growth inhibition by drug alone,"U-2932 [1]; 1000 nM, time (day): 5",-0.0126
same,growth inhibition by drug alone,"U-2932 [1]; 1000 nM, time (day): 6",-0.0489
same,growth inhibition by drug alone,"RIVA [2]; 10 nM, time (day): 3",-0.142
same,growth inhibition by drug alone,"RIVA [2]; 10 nM, time (day): 4",-0.128
same,growth inhibition by drug alone,"RIVA [2]; 10 nM, time (day): 5",-0.161
same,growth inhibition by drug alone,"RIVA [2]; 10 nM, time (day): 6",-0.291
same,growth inhibition by drug alone,"RIVA [2]; 100 nM, time (day): 3",0.0492
same,growth inhibition by drug alone,"RIVA [2]; 100 nM, time (day): 4",-0.00845
same,growth inhibition by drug alone,"RIVA [2]; 100 nM, time (day): 5",-0.0374
same,growth inhibition by drug alone,"RIVA [2]; 100 nM, time (day): 6",-0.111
same,growth inhibition by drug plus 177Lu-lilotomab satetraxetan,"U-2932 [3]; 10 nM, time (day): 3",0.0376
same,growth inhibition by drug plus 177Lu-lilotomab satetraxetan,"U-2932 [3]; 10 nM, time (day): 4",0.0473
same,growth inhibition by drug plus 177Lu-lilotomab satetraxetan,"U-2932 [3]; 10 nM, time (day): 5",0.0445
same,growth inhibition by drug plus 177Lu-lilotomab satetraxetan,"U-2932 [3]; 10 nM, time (day): 6",0.189
same,growth inhibition by drug plus 177Lu-lilotomab satetraxetan,"U-2932 [3]; 1000 nM, time (day): 3",0.0211
same,growth inhibition by drug plus 177Lu-lilotomab satetraxetan,"U-2932 [3]; 1000 nM, time (day): 4",0.0508
same,growth inhibition by drug plus 177Lu-lilotomab satetraxetan,"U-2932 [3]; 1000 nM, time (day): 5",0.0545
same,growth inhibition by drug plus 177Lu-lilotomab satetraxetan,"U-2932 [3]; 1000 nM, time (day): 6",0.159
same,growth inhibition by drug plus 177Lu-lilotomab satetraxetan,"RIVA [4]; 10 nM, time (day): 3",0.409
same,growth inhibition by drug plus 177Lu-lilotomab satetraxetan,"RIVA [4]; 10 nM, time (day): 4",0.518
same,growth inhibition by drug plus 177Lu-lilotomab satetraxetan,"RIVA [4]; 10 nM, time (day): 5",0.528
same,growth inhibition by drug plus 177Lu-lilotomab satetraxetan,"RIVA [4]; 10 nM, time (day): 6",0.542
same,growth inhibition by drug plus 177Lu-lilotomab satetraxetan,"RIVA [4]; 100 nM, time (day): 3",0.413
same,growth inhibition by drug plus 177Lu-lilotomab satetraxetan,"RIVA [4]; 100 nM, time (day): 4",0.47
same,growth inhibition by drug plus 177Lu-lilotomab satetraxetan,"RIVA [4]; 100 nM, time (day): 5",0.487
same,growth inhibition by drug plus 177Lu-lilotomab satetraxetan,"RIVA [4]; 100 nM, time (day): 6",0.468
